Assay results as given in PubChem BioAssay AID624331 (National Center for Advancing Translational Sciences (NCATS), 2012).
Inconclusive results are not listed. Values without a mark were called inactive. Activity calls are given as the source filed them. Calls come from the whole dose curve; as a rule, active = well fitted activation curve with a large enough effect; inconclusive = small, poorly fitted or top-dose-only effect; inactive = no such curve, though single readings can be large or run the other way.

Assay: qHTS assay for re-activators of p53 using a Luc reporter: Hit Validation with no p53 Expressed; for activity change, positive = activation: 0% is about no effect
Conditions: p53-null cells, luciferase reporter counter-screen; series mostly up to 46.1 µM; activity change, positive = activation: at the top concentration
In short: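 Counter-screen of primary hits in a cell line not transfected with p53, in Opti-MEM with 10% FBS; compounds at several concentrations (10 mM stock, 1:5; top 46.1 µM in well), 24 h at 37 deg C, 5% CO2. Luminescence read after 10 min with Amplite reagent.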
Potency is the fitted concentration of half-maximal effect.

Row | SMILES | activity change, positive = activation | Potency
1 | CCCCn1c(O)c(N=Nc2ccccc2O)c2ccccc21 | -32.9% | 
2 | N#Cc1c(NC(=O)/C=C/c2ccco2)sc2c1CCCC2 | 13% | 
3 | CCOC(=O)c1ccc2ncc(C(=O)OCC)c(NCc3ccco3)c2c1 | -11.3% | 
4 | COc1ccc2c(c1)CCC/C2=N\NC(=O)c1ccoc1C | -0.779% | 
5 | CCCC(=O)NC(c1cccs1)c1cc([N+](=O)[O-])c2cccnc2c1O (centres undefined) | -22.1% | 
6 | CC(C)(C)NC(=O)CSC(=Nc1ccccc1F)NC#N | 36.7% | 
7 | CCOC(=O)C1=C(C)Nc2ncnn2C1c1c[nH]c2ccccc12 (centres undefined) | 13.4% | 
8 | CC1CCCC(C)N1C(=O)CSc1nnc(-c2cccs2)o1 (centres undefined) | 52.8% | 
9 | CCOc1ccc2cc(C#N)c(SCC(=O)OC)nc2c1 | 90% | 
10 | CN(C)c1ccc(N=Cc2nc(-c3ccccc3)oc2OC(=O)c2cccc(Cl)c2)cc1 | 44.4% | 
11 | Cc1cccc(NC(=S)NC(=O)C2CC2)c1 | 19.6% | 
12 | COc1cccc(NC(=O)CSC2=C(C#N)C(c3ccco3)C3=C(CCCC3=O)N2)c1 (centres undefined) | -26.5% | 
13 | C/C(=N\NC(=S)NC1CCCCC1)c1ccccc1 | -26.8% | 
14 | CC(C)c1ccc(NC(=S)NN2CCOCC2)cc1 | -15.3% | 
15 | O=[N+]([O-])c1ccc(/C=N/NC(=S)Nc2ccccc2F)o1 | -5.46% | 
16 | COC(=O)CCC(=O)COc1ccccc1C#N | 18.7% | 
17 | N/C(=N\c1nc2ccccc2o1)NC(=O)c1ccc(F)cc1 | 63.9% | 
18 | COc1ccccc1C(=O)NNC(=O)c1cccc(F)c1 | 15% | 
19 | CC(=O)N/C(=C/c1ccc2c(c1)OCO2)C(=O)Nc1ccccc1 | -13.1% | 
20 | O=C(Cn1cc2c(n1)CCCCC2)NC1CCCCCC1 | 4.66% | 

Row | SMILES | activity change, positive = activation | Potency
21 | Cc1ccc(C(=O)NC2CC2)cc1S(=O)(=O)N1CCOCC1 | -41.5% | 
22 | CCOC(=O)c1cc(-c2ccccc2)sc1NC(=O)CC | -51.7% | 
23 | O=C(Nc1ccc2c(c1)CCC2)c1ccccc1 | 24.9% | 
24 | c1ccc2nc(-c3ccc(N4CCOCC4)cc3)ccc2c1 | -36.1% | 
25 | O=C1c2cccc3cc([N+](=O)[O-])cc(c23)C(=O)N1CCN1CCCC1 | -32.6% | 
26 | C=CCNc1ncnc2c1cnn2-c1ccc(Cl)cc1 | 55.5% | 
27 | COc1ccc(CCC(=O)NC(C)C2CCCO2)cc1 (centres undefined) | -46.1% | 
28 | COC(=O)c1nn(-c2ccc(-c3ccccc3)cc2)cc1O | 13.6% | 
29 | COc1ccc2nc(SCc3ccccc3)nc(C)c2c1 | 35.8% | 
30 | CCOc1cccc(-c2c(C(=O)N/N=C(\C)c3ccccn3)nnn2-c2nonc2N)c1 | -29.5% | 
31 | CC(=O)NC1=C(Nc2ccc(N(C)C)cc2)C(=O)c2ccccc2C1=O | 47.3% | 
32 | CCOc1ccc2c(c1)C(C)=CC(C)(C)N2S(=O)(=O)c1ccc(NC(C)=O)cc1 | -47.8% | 
33 | CCOC(=O)c1csc(Nc2nc3ccc(F)cc3s2)n1 | 16.4% | 
34 | CCN(CC)CCn1c(SCC(=O)Nc2ccc3c(c2)CCC3)nc2ccccc2c1=O |  | 8.2 µM (active)
35 | c1ccc2oc(C3=NNC(=NC4CC4)SC3)cc2c1 | -37.4% | 
36 | O=C(NN=C1CCCCCC1)c1cccs1 | 57% | 
37 | Cc1cc(/C=N/Nc2ncnc(N)c2[N+](=O)[O-])c(C)n1-c1ccccc1 | -65.8% | 
38 | COc1ccc2cc(C3(C)NC(=O)N(CC(=O)Nc4c(C)n(C)n(-c5ccccc5)c4=O)C3=O)ccc2c1 (centres undefined) | -34.1% | 
39 | O=C(CC1CCCCC1)NCc1ccc(Cl)cc1 | 0.113% | 
